Assay results taken from PubChem BioAssay (EPA / NIEHS).
Active and inactive are the calls of the source. The calls were made as follows: active = hit-call score of the fitted dose curve at least 0.9, where 1 is the maximum; inactive = score below 0.9.

Experiments:
Conditions in all cases: mRNA level, 48 h; actives raise or lower the signal
[1] = read-out: MYC, MYC (gene 4609); assay: LTEA_HepaRG_MYC: Life Technologies and Expression Analysis (LTEA) Assay for MYC using HepaRG (AID 2283518)
Procedure, shortened: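 Differentiated human HepaRG cells, plated 48 h then switched to serum-free induction medium, were exposed in duplicate for 48 h to 8-point half-log series up to 100 uM in 0.5% DMSO. MYC mRNA measured by qRT-PCR, normalized to ACTB/GAPDH/POLR2A.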

[2] = read-out: matrix metalloproteinase-3 (MMP3), MMP3 (gene 4314); assay: LTEA_HepaRG_MMP3: Life Technologies and Expression Analysis (LTEA) Assay for matrix metalloproteinase-3 (MMP3) using HepaRG (AID 2283519)
Procedure, shortened: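 Human liver HepaRG cultures received chemicals (top concentration 100 uM, 0.5% DMSO) for 48 h in duplicate. MMP3 mRNA induction or loss was then assessed via TaqMan qRT-PCR with housekeeping-gene normalisation.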

[3] = read-out: Paternally Expressed 10 (PEG10), PEG10 (gene 23089); assay: LTEA_HepaRG_PEG10: Life Technologies and Expression Analysis (LTEA) Assay for Paternally Expressed 10 (PEG10) using HepaRG (AID 2283520)
Procedure, shortened: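 qRT-PCR read-out: PEG10 mRNA normalised to three housekeeping genes, fitted bidirectionally against 0.5% DMSO vehicle. HepaRG cells received test chemicals for 48 h in serum-free induction medium, 8 points, top 100 uM, half-log steps.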

[4] = read-out: Nuclear factor NF-kappa-B p105 subunit (Homo sapiens) (UniProt P19838); assay: LTEA_HepaRG_NFKB1: Life Technologies and Expression Analysis (LTEA) Assay for Nuclear Factor Kappa B Subunit 1 (NFKB1) using HepaRG (AID 2283521);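 also: TaqMan qRT-PCR transcript normalised to ACTB GAPDH and POLR2A housekeeping genes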
Procedure, shortened: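 Differentiated human HepaRG cells in serum-free induction medium with 0.5% DMSO were exposed for 48 h to eight half-log concentrations, top 100 uM, in duplicate. NFKB1 mRNA measured by Fluidigm TaqMan qRT-PCR, normalised to ACTB, GAPDH and POLR2A; bidirectional fit versus DMSO.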

[5] = read-out: Protein phosphatase 2A (PPP2R4), PTPA (gene 5524); assay: LTEA_HepaRG_PPP2R4: Life Technologies and Expression Analysis (LTEA) Assay for Protein phosphatase 2A (PPP2R4) using HepaRG (AID 2283522)
Procedure, shortened: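 HepaRG, 48 h exposure, 8-pt half-log series from 100 uM, 0.5% DMSO vehicle, duplicates. Readout: PPP2R4 mRNA, Fluidigm qRT-PCR, housekeeping-normalized. Bidirectional curve fit vs DMSO baseline.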

[6] = read-out: Phosphatase and tensin (PTEN), PTEN (gene 5728); assay: LTEA_HepaRG_PTEN: Life Technologies and Expression Analysis (LTEA) Assay for Phosphatase and tensin (PTEN) using HepaRG (AID 2283523)
Procedure, shortened: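 Expression of PTEN is quantified in the human liver line HepaRG following two days of dosing (top concentration 100 uM, half-log dilutions, 0.5% DMSO). Values derive from bidirectional curve fitting relative to DMSO controls.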

[7] = read-out: solute carrier (SLC22A1), SLC22A1 (gene 6580); assay: LTEA_HepaRG_SLC22A1: Life Technologies and Expression Analysis (LTEA) Assay for solute carrier (SLC22A1) using HepaRG (AID 2283524)
Procedure, shortened: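 Transcript induction or suppression of SLC22A1 in human HepaRG cultures is scored after 48 h chemical treatment, with DMSO (0.5%) as baseline for bidirectional fitting. Concentrations span eight half-log points topping at 100 uM.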

[8] = read-out: Pyruvate Dehydrogenase Kinase 4 (PDK4), PDK4 (gene 5166); assay: LTEA_HepaRG_PDK4: Life Technologies and Expression Analysis (LTEA) Assay for Pyruvate Dehydrogenase Kinase 4 (PDK4) using HepaRG (AID 2283525)
Procedure, shortened: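 Eight-point, half-log concentration series (max 100 uM, 0.5% DMSO) applied to differentiated HepaRG cells for 48 h in duplicate. Endpoint: PDK4 mRNA induction or repression by qRT-PCR against DMSO baseline.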

[9] = read-out: Nuclear factor erythroid 2-related factor 2 (Homo sapiens) (UniProt Q16236); assay: LTEA_HepaRG_NFE2L2: Life Technologies and Expression Analysis (LTEA) Assay for Nuclear factor erythroid 2-related factor 2 (NFE2L2) Transcription Factor using HepaRG (AID 2283527);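 also: TaqMan qRT-PCR transcript level normalised to ACTB GAPDH and POLR2A housekeeping genes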
Procedure, shortened: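 Human liver HepaRG line treated in duplicate for 48 h with an eight-point series topping at 100 uM. Gene expression of NFE2L2 by qRT-PCR, bidirectionally fitted against the vehicle control.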

[10] = read-out: succinate dehydrogenase complex iron sulfur subunit B (SDHB), SDHB (gene 6390); assay: LTEA_HepaRG_SDHB: Life Technologies and Expression Analysis (LTEA) Assay for succinate dehydrogenase complex iron sulfur subunit B (SDHB) using HepaRG (AID 2283528)
Procedure, shortened: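 HepaRG cells (~100,000/well, plated 48 h) exposed in duplicate for 48 h in serum-free induction medium to 8-point half-log series from 100 uM in 0.5% DMSO; mRNA by qRT-PCR normalised to ACTB, GAPDH, POLR2A; bidirectional fit versus DMSO.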

[11] = read-out: Signal transducer and activator of transcription 3 (Homo sapiens) (UniProt P40763); assay: LTEA_HepaRG_STAT3: Life Technologies and Expression Analysis (LTEA) Assay for Signal transducer and activator of transcription (STAT3) using HepaRG (AID 2283529)
Procedure, shortened: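 In this transcriptional endpoint, HepaRG cultures receive test chemicals at up to 100 uM for 48 h, tested in duplicate. STAT3 mRNA is normalized to ACTB, GAPDH and POLR2A.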

[12] = read-out: solute carrier (SLCO1B1), SLCO1B1 (gene 10599); assay: LTEA_HepaRG_SLCO1B1: Life Technologies and Expression Analysis (LTEA) Assay for solute carrier (SLCO1B1) using HepaRG (AID 2283530)
Procedure, shortened: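 Differentiated human HepaRG cells, plated 48 h, switched to serum-free induction medium and exposed in duplicate for 48 h to 8 half-log concentrations (top 100 uM) in 0.5% DMSO. SLCO1B1 mRNA by TaqMan qRT-PCR, normalized to ACTB/GAPDH/POLR2A.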

[13] = read-out: sulfotransferase 2A1 (SULT2A1), SULT2A1 (gene 6822); assay: LTEA_HepaRG_SULT2A1: Life Technologies and Expression Analysis (LTEA) Assay for sulfotransferase 2A1 (SULT2A1) using HepaRG (AID 2283531)
Procedure, shortened: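 Differentiated human HepaRG cells in serum-free induction medium were exposed for 48 h to eight half-log concentrations (top 100 uM, 0.5% DMSO). SULT2A1 mRNA was measured by qRT-PCR, normalized to ACTB, GAPDH and POLR2A, and fitted bidirectionally against DMSO.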

[14] = read-out: Transforming Growth Factor (TGFA), TGFA (gene 7039); assay: LTEA_HepaRG_TGFA: Life Technologies and Expression Analysis (LTEA) Assay for Transforming Growth Factor (TGFA) using HepaRG (AID 2283532)
Procedure, shortened: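 Gene expression of TGFA was quantified by qRT-PCR after human HepaRG cells were treated for 48 h with test chemicals (eight concentrations, highest 100 uM, 0.5% DMSO). Activity in either direction was fitted relative to DMSO.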

[15] = read-out: Transforming Growth Factor (TGFB1), TGFB1 (gene 7040); assay: LTEA_HepaRG_TGFB1: Life Technologies and Expression Analysis (LTEA) Assay for Transforming Growth Factor (TGFB1) Transporter using HepaRG (AID 2283533)
Procedure, shortened: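 Differentiated human HepaRG cells in serum-free induction medium were exposed in duplicate for 48 h to eight concentrations (top 100 uM, half-log steps, 0.5% DMSO). TGFB1 mRNA was quantified by qRT-PCR, normalized to ACTB, GAPDH, POLR2A, and fitted bidirectionally against DMSO.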

[16] = read-out: TIMP1, TIMP1 (gene 7076); assay: LTEA_HepaRG_TIMP1: Life Technologies and Expression Analysis (LTEA) Assay for TIMP1 using HepaRG (AID 2283534);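 also: TaqMan qRT-PCR signal normalized to ACTB GAPDH and POLR2A housekeeping genes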
Procedure, shortened: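 Differentiated human HepaRG cells in serum-free induction medium were exposed 48 h to chemicals (8 half-log concentrations, top 100 uM, 0.5% DMSO). TIMP1 mRNA was quantified by TaqMan qRT-PCR, normalized to ACTB/GAPDH/POLR2A; bidirectional fit versus DMSO.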

[17] = read-out: Tumor necrosis factor receptor 1 (TNFRSF1A), TNFRSF1A (gene 7132); assay: LTEA_HepaRG_TNFRSF1A: Life Technologies and Expression Analysis (LTEA) Assay for Tumor necrosis factor receptor 1 (TNFRSF1A) using HepaRG (AID 2283535)
Procedure, shortened: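 Differentiated human HepaRG cells were exposed in duplicate for 48 h in serum-free induction medium to eight concentrations (top 100 uM, half-log steps, 0.5% DMSO). TNFRSF1A mRNA was quantified by qRT-PCR, normalized to ACTB, GAPDH and POLR2A, then fitted bidirectionally against DMSO.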

[18] = read-out: Thyroid Hormone Responsive (THRSP), THRSP (gene 7069); assay: LTEA_HepaRG_THRSP: Life Technologies and Expression Analysis (LTEA) Assay for Thyroid Hormone Responsive (THRSP) using HepaRG (AID 2283536)
Procedure, shortened: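 Cell model: human HepaRG, approx. 100,000 cells/well, 0.5% DMSO vehicle. Exposure lasts 48 h; phenobarbital 1 mM serves as induction positive control. Gene expression is measured by qRT-PCR against three endogenous control genes.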

[19] = read-out: UDP glucuronosyltransferase (UGT1A1), UGT1A1 (gene 54658); assay: LTEA_HepaRG_UGT1A1: Life Technologies and Expression Analysis (LTEA) Assay for UDP glucuronosyltransferase (UGT1A1) using HepaRG (AID 2283538)
Procedure, shortened: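 HepaRG, 48 h chemical exposure (top 100 uM, half-log 8-pt, 0.5% DMSO vehicle), duplicate wells; qRT-PCR (TaqMan, Fluidigm array) for UGT1A1 mRNA, housekeeping-normalized; bidirectional curve fit vs DMSO baseline.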

[20] = read-out: NAD(P)H dehydrogenase [quinone] 1 (NQO1), NQO1 (gene 1728); assay: LTEA_HepaRG_NQO1: Life Technologies and Expression Analysis (LTEA) Assay for NAD(P)H dehydrogenase [quinone] 1 (NQO1) using HepaRG (AID 2283526)
Procedure, shortened: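 qRT-PCR read-out (Fluidigm TaqMan), normalized to three housekeeping genes, after 48 h chemical exposure of HepaRG cells. Concentrations: eight points, top 100 uM, half-log steps, 0.5% DMSO vehicle. Gain or loss of signal fitted relative to DMSO.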

Measured: outcome

Chain of Signal transducer and activator of transcription 3 (Homo sapiens) (P40763 whole entry, looked up): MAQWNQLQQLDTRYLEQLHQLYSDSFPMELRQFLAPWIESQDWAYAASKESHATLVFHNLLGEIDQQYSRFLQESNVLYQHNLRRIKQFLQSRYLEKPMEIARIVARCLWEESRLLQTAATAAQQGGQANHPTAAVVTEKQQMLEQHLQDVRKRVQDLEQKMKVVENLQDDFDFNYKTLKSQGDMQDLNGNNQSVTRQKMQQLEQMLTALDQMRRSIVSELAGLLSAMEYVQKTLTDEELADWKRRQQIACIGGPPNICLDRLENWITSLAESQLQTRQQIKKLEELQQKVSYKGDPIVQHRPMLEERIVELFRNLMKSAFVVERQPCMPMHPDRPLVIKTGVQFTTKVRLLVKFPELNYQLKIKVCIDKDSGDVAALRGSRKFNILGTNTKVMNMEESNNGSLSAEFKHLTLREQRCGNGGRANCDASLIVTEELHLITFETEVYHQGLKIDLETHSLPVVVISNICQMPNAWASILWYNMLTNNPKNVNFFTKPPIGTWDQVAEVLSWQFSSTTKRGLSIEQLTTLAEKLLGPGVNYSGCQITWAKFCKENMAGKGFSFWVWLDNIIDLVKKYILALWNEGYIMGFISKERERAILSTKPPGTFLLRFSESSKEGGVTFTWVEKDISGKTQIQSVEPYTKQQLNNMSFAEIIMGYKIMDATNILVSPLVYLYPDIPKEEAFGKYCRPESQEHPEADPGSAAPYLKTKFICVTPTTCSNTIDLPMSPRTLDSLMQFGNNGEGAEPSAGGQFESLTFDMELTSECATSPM
Chain of Nuclear factor NF-kappa-B p105 subunit (Homo sapiens) (P19838 whole entry, looked up): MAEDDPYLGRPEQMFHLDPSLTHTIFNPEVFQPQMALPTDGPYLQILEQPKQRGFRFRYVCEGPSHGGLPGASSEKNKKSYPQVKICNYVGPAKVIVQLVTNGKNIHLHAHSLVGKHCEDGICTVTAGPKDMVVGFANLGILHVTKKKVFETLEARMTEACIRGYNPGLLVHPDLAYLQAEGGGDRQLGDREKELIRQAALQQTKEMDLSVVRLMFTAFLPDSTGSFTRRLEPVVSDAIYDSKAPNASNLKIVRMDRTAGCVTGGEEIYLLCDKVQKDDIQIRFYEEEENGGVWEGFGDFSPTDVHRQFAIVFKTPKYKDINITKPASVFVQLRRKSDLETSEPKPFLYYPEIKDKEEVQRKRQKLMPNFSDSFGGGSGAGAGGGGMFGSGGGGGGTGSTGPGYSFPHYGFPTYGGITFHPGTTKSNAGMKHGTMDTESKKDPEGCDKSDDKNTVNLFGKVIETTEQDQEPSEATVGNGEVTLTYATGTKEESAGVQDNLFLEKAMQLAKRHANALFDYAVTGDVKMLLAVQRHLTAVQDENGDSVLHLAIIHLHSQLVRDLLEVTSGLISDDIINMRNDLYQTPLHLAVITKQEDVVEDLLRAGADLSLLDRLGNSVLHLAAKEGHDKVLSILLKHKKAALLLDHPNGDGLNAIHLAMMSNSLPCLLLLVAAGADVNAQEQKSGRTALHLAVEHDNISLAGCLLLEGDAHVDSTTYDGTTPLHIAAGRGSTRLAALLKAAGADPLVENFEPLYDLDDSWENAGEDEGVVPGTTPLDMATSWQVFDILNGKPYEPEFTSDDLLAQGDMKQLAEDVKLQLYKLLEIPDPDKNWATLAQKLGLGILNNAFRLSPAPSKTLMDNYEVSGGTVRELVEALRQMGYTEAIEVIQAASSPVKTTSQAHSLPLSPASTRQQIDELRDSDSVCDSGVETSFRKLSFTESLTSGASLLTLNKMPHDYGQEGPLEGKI
Chain of Nuclear factor erythroid 2-related factor 2 (Homo sapiens) (Q16236 whole entry, looked up): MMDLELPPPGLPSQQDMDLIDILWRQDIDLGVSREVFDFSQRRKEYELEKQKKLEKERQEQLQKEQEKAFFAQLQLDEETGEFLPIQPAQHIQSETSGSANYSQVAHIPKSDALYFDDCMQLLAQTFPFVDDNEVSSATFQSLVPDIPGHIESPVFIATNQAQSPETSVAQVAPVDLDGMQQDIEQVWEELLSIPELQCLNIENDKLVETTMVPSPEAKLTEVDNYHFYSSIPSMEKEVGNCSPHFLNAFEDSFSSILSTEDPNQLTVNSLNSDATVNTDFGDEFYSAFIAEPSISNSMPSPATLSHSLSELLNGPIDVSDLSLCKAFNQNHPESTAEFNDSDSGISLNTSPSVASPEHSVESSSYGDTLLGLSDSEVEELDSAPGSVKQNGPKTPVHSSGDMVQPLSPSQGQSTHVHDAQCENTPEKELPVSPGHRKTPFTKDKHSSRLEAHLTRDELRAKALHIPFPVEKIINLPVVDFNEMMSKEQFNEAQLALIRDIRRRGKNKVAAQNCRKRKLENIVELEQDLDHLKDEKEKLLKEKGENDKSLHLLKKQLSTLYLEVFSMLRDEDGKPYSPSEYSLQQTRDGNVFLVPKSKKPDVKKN

OCCOCCOCCO
not listed: [20]
inactive: all other assays above

OC(Cn1cncn1)(Cn1cncn1)c1ccc(F)cc1F
inactive: all assays above

NC(N)=O
not listed: [13] | [19] | [20]
inactive: all other assays above

CCCCCCCC/C=C\CCCCCCCC(=O)OC[C@@H](O)[C@H]1OC[C@H](O)[C@H]1O
not listed: [13]
inactive: all other assays above

CCN(CC)C(=S)SSC(=S)N(CC)CC
not listed: [13] | [19]
inactive: all other assays above

CCCCCCCCCC
not listed: [8] | [19] | [20]
inactive: all other assays above

Cn1cc[nH]c1=S
not listed: [8] | [13]
inactive: all other assays above
